Measured values as given in PMC5700166.
Residue numbers refer to the chain shown, from its start.

Columns and labels:
Assay in all cases: protein-binding microarray (PBM); PBM: ~300 nM protein, 6 mM HEPES pH 7.8, 80 mM KCl, 0.5 mM EDTA, 0.5 mM EGTA, 6% glycerol, 35 ng/ul poly-dIdC, 1% milk, 1 h, room temperature; Ap Aiptasia and Nv Nematostella (sea anemones) / Co Capsaspora / Aq Amphimedon (sponge) / Dm Drosophila / Hu human; RHD is the Rel homology domain; high values mean tight binding
Conditions in all cases: dsDNA, one strand shown
[1] = target: T1, GST-Ap-NF-kB RHD (Exaiptasia pallida (Aiptasia), UniProt A0A913YAJ5 2-422)
T1 sequence: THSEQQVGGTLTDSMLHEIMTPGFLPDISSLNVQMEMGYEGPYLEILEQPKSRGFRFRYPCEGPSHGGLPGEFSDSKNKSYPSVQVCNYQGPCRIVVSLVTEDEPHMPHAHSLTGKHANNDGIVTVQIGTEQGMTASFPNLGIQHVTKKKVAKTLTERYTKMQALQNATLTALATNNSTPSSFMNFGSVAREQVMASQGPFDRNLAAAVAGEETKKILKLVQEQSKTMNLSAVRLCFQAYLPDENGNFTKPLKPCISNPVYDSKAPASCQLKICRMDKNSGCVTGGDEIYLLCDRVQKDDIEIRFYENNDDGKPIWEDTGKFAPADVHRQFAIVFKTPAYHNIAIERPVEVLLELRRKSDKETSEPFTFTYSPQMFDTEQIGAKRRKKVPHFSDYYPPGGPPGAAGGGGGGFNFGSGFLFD

[2] = target: T2, GST-Nv-NF-kB (Cys allele) (Nematostella vectensis, UniProt E5G601 2-411)
T2 sequence: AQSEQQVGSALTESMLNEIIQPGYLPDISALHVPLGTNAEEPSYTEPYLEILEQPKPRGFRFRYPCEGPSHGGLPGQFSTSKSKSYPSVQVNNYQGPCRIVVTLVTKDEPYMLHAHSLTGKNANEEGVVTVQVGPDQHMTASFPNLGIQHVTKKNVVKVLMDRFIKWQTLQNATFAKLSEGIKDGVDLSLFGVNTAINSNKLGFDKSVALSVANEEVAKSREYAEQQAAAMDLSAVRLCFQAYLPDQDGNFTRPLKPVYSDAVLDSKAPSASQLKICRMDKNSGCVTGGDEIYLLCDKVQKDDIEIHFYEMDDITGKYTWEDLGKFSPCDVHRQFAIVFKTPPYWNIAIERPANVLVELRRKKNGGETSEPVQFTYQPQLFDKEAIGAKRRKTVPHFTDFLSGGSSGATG

[3] = target: T3, GST-Nv-NF-kB (Ser allele) (Nematostella vectensis, UniProt A7UNT2 2-411)
T3 sequence: T2 sequence with Q21R, C66S, S207N, E215Q, V217A, E225K, A268E, D399E

[4] = target: T4, GST-Co-NF-kB (Capsaspora owczarzaki, UniProt F1ARL5 200-546)
T4 sequence: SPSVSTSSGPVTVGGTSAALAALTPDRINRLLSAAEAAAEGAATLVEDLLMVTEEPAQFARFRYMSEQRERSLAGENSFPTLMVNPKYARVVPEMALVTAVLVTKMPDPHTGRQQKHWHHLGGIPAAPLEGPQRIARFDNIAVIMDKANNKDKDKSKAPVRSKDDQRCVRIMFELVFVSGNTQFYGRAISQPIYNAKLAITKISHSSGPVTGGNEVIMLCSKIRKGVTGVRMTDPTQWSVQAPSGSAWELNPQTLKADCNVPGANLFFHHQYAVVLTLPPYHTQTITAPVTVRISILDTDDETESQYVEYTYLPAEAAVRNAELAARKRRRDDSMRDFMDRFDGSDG

[5] = target: T5, GST-Dm-Relish (Drosophila melanogaster, UniProt Q94527 99-473)
T5 sequence: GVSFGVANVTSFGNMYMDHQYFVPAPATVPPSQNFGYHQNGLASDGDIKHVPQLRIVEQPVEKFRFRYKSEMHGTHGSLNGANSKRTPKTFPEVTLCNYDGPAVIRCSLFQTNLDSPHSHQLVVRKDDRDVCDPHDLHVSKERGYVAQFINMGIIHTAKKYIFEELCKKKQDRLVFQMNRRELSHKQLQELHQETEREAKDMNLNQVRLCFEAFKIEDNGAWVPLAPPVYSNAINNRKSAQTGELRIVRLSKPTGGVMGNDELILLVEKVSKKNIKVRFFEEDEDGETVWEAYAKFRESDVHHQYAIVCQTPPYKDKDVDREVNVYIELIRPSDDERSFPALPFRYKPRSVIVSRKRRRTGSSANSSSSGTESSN

[6] = target: T6, GST-Aq-NF-kB (Amphimedon queenslandica, UniProt A9Y5G7 2-389)
T6 sequence: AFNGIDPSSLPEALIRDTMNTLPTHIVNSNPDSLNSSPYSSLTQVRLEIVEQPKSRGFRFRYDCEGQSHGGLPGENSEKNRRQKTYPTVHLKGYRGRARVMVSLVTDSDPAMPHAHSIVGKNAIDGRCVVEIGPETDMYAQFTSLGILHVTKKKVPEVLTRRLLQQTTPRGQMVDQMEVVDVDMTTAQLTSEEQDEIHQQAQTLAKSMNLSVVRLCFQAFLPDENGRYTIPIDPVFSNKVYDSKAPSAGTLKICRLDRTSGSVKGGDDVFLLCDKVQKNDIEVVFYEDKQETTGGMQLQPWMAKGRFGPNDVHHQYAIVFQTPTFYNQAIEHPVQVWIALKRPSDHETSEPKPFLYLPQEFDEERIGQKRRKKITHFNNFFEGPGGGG

[7] = target: GST-Hu-p50 (Homo sapiens, UniProt P19838 7-356)
GST-Hu-p50, sequence (P19838 7-356): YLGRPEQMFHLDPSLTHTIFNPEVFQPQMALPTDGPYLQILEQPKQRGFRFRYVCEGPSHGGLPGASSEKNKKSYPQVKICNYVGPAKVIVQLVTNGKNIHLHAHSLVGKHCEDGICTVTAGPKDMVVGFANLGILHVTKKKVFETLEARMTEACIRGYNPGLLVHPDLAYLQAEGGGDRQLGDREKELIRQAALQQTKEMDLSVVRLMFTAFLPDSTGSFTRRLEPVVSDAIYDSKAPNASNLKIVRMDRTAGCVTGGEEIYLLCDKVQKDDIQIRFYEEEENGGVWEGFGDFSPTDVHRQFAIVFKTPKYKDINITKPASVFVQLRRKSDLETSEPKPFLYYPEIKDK

| Sequence | binding signal [1] [z-score] | binding signal [2] [z-score] | binding signal [3] [z-score] | binding signal [4] [z-score] | binding signal [5] [z-score] | binding signal [6] [z-score] | binding signal [7] [z-score] |
| --- | --- | --- | --- | --- | --- | --- | --- |
| CCGATTAACATCAGGGGAATGTATGATGTTAATCGGGTCTTGATTCGCTTGACGCTGCTG | 6.02 | 7.74 | 8.56 | 6.26 | 2.96 | 5.58 | 5.69 |
| CCGATTAACATCAGGGGGATTCATGATGTTAATCGGGTCTTGATTCGCTTGACGCTGCTG | 8.54 | 7.43 | 8.48 | 5.63 | 7.41 | 6.1 | 7.07 |
| CCGATTAACATCAGGGAAAGCACTGATGTTAATCGGGTCTTGATTCGCTTGACGCTGCTG | 3.61 | 4.73 | 3.86 | 2.69 | 6.76 | 6.5 | 3.98 |
| CCGATTAACATCAGATAATCCCCTGATGTTAATCGGGTCTTGATTCGCTTGACGCTGCTG | 8.1 | 8.93 | 9.43 | 4.09 | 6.59 | 7.45 | 6.48 |
| CCGATTAACATCAGGGGAACGCATGATGTTAATCGGGTCTTGATTCGCTTGACGCTGCTG | 5.31 | 5.4 | 6.49 | 4.99 | 2.68 | 3.75 | 4.2 |
| CCGATTAACATCAGGGGAACTTATGATGTTAATCGGGTCTTGATTCGCTTGACGCTGCTG | 7.4 | 8.58 | 8.41 | 7.21 | 7.11 | 6.48 | 5.95 |
| CCGATTAACATCAGCTTCCCCCCTGATGTTAATCGGGTCTTGATTCGCTTGACGCTGCTG | 5.3 | 4.97 | 5.68 | 7.68 | 4.2 | 4.55 | 4.95 |
| CCGATTAACATCACAGAAATCCCTGATGTTAATCGGGTCTTGATTCGCTTGACGCTGCTG | 4.33 | 3.88 | 3.79 | 1.43 | 5.77 | 3.9 | 3.37 |
| CCGATTAACATCAGGGGGAAGAATGATGTTAATCGGGTCTTGATTCGCTTGACGCTGCTG | 5.11 | 6.3 | 6.8 | 9.93 | 4.78 | 4.87 | 5.86 |
| CCGATTAACATCAAATTTCCCCCTGATGTTAATCGGGTCTTGATTCGCTTGACGCTGCTG | 9.03 | 9.93 | 12.8 | 12.3 | 7.24 | 7.79 | 7.66 |
| CCGATTAACATCACCCGTTCCCCTGATGTTAATCGGGTCTTGATTCGCTTGACGCTGCTG | 5.61 | 4.83 | 6.11 | 4.75 | 1.99 | 3.78 | 3.85 |
